Source: PubChem BioAssay AID2429 (National Center for Advancing Translational Sciences (NCATS), 2010)
The list shows a part of the results. Activity calls are given as the source filed them. The call rests on the fitted dose curve.

Target: 15-hydroxyprostaglandin dehydrogenase [NAD(+)] (Homo sapiens) (UniProt P15428)
Assay: Confirmation qHTS Assay for Inhibitors of HPGD (15-Hydroxyprostaglandin Dehydrogenase)
Conditions: recombinant HPGD, NADH fluorescence, PGE2 substrate
Excerpt: Assay Overview: Human 15-Hydroxyprostaglandin dehydrogenase (HPGD) catalyzes the inactivation of prostaglandin E2, and plays a major role in cancer biology by antagonizing the oncogenic potential of cyclooxygenase type 2 (COX2). Assays are available, based on absorbance/fluorescence increase of NADH with the substrate 15-OH prostaglandin E2. Inhibition of HPGD activity was screened by utilizing prostaglandin as an electron donor and NAD+ as an electron acceptor/cofactor. An increase in the fluorescence intensity due to conversion of NAD+ to NADH was used to measure the enzyme activity. This assay is a confirmation screen of primary qHTS protocol (See AID 894). References 1. Myung SJ, Rerko RM, Yan M, Platzer P, Guda K, Dotson A, Lawrence E, Dannenberg AJ, Lovgren AK, Luo G, Pretlow TP, Newman RA, Willis J, Dawson D, Markowitz SD. 15-Hydroxyprostaglandin dehydrogenase is an in vivo suppressor of colon tumorigenesis. Proc Natl Acad Sci U S A. 2006 Aug 8;103(32):12098-102. 2. […]
Buffer: 50 mM Tris-HCl, 0.01% Tween 20, pH 8. […] The plates were immediately transferred to and read 5 times every 30 seconds on ViewLux High-throughput CCD imager (Perkin-Elmer) using 360 nm excitation and 450 nm emission fluorescence protocol. The fluorescence intensity difference between the last and the first time points was used to compute reaction progress.

Chain of 15-hydroxyprostaglandin dehydrogenase [NAD(+)] (Homo sapiens) (P15428 whole entry, looked up): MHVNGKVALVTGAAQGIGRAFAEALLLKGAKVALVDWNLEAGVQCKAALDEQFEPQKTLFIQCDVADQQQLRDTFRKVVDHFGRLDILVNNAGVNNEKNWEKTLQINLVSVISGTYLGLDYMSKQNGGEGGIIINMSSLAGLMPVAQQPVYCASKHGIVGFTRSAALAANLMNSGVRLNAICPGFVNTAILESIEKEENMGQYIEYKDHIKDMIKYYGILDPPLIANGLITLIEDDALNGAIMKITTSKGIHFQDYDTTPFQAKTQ

## CCN(CC)C(=O)c1ccc(NC(=O)c2cc(-n3cnnc3)ccc2Cl)cc1
  Potency: 7.08 µM (active)
